Reference: PubChem BioAssay
Activity calls are given as the source filed them. How the calls were made is not given here.

The molecules below were run against Pantothenate synthetase (Mycobacterium tuberculosis (strain ATCC 25618 / H37Rv)) (UniProt P9WIL5) (assay: Coupled enzyme confirmation of inhibitors against recombinant Mtb PanC (AID 375;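 further: 0% = full reaction with vehicle and 100% = no enzyme background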)). Settings: coupled enzyme assay; at 10 µM, stronger effect = higher value.
Pantothenate synthetase (Mycobacterium tuberculosis (strain ATCC 25618 / H37Rv)), sequence (P9WIL5 whole entry, looked up): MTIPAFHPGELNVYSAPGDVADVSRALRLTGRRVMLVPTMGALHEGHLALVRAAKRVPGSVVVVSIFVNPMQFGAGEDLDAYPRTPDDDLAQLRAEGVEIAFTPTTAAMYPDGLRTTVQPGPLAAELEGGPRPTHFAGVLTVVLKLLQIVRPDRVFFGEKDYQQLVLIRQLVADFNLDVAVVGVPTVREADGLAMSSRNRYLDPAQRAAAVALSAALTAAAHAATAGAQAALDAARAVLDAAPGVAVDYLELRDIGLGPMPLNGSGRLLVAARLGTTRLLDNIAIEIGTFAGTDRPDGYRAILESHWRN

| SMILES | inhibition |
| --- | --- |
| O=C(NCCc1c[nH]c2ccccc12)c1ccc(S(=O)(=O)NCc2ccco2)cc1 | 0% (inactive) |
| COc1ccc(CCNc2oc(-c3ccccc3OC)nc2C#N)cc1 | 2% (inactive) |
| Cc1cc2ccccc2c(=O)n1CC(=O)N(C)c1ccc(F)cc1 | 0% (inactive) |
| CCOc1cc(C2C(C#N)=C(N)Oc3n[nH]c(CC)c32)ccc1OCCN1CCOCC1 (centres undefined) | 0% (inactive) |
| COC(=O)c1c(-c2ccc(F)cc2)noc1N | 2% (inactive) |
| CN(C)c1cccc(C(=O)OCC(=O)NCc2ccco2)c1 | 0% (inactive) |
| CC1CN(C(=O)c2scc3c2OCCO3)CC(C)O1 (centres undefined) | 2% (inactive) |
| COc1ccc2[nH]c(=O)c(CN(C(=O)c3ccncc3)C(C)C)cc2c1 | 0% (inactive) |
| Cc1cc(C)nc(NC2=NCC(=O)N2c2ccc(Cl)cc2)n1 | 0% (inactive) |
| Cc1cc(=O)oc2cc(OCC(=O)OCC(=O)N3CCc4ccccc43)ccc12 | 3% (inactive) |
| CCn1c(SCC(=O)Nc2ccc3c(c2)OCO3)nnc1-c1ccccc1O | 2% (inactive) |
| N#CC1(c2ccccc2)CCC(=NO)CC1 (centres undefined) | 0% (inactive) |
| Cc1nn(-c2ccccc2)c2c1C(=O)NC(=O)C(C)(C)C2 | 0% (inactive) |
| S=c1[nH]nc(Cc2ccccc2)n1Cc1ccco1 | 0% (inactive) |
| NC(=O)C1(N2CCCCC2)CCN(C2CC(=O)N(Cc3cccs3)C2=O)CC1 (centres undefined) | 0% (inactive) |
| c1ccc(Cn2nnc3c(N4CCCCCC4)ncnc32)cc1 | 7% (inactive) |
| CC(C)CCNC(=O)NC(=O)CSc1nnc(-c2ccccc2F)n1N | 0% (inactive) |
| CC1CCN(C(=O)CSCC(=O)Nc2nc(-c3cccs3)cs2)CC1 | 0% (inactive) |
| COc1cccc(-n2c(SCC(=O)OC(C)C)nnc2-c2cccnc2)c1 | 2% (inactive) |
| COc1ccc(N=c2scc(-c3ccc(S(=O)(=O)N4CCOCC4)cc3)n2CCCO)cc1 | 0% (inactive) |

| SMILES | inhibition |
| --- | --- |
| COc1ccccc1NC(=O)C(O)C(O)C(=O)Nc1ccccc1OC (centres undefined) | 3% (inactive) |
| CSc1nc2ccc(Nc3nc(N4CCOCC4)nc(N4CCOCC4)n3)cc2s1 | 2% (inactive) |
| COc1ccccc1N1CC(O)=C(c2nc3ccccc3c(=O)[nH]2)C1=N | 13% (inactive) |
| CCCS(=O)(=O)N1CCN(C(=O)c2cccnc2)CC1 | 0% (inactive) |
| CCCCC(=NCCO)C1=C(O)C(C(=O)OC)C(C)(C)CC1=O (centres undefined) | 8% (inactive) |
| Cn1nc(C(=O)Nc2cccc(C(F)(F)F)c2)ccc1=O | 0% (inactive) |
| CC(NC(=O)C1CCCN(S(=O)(=O)c2cccs2)C1)c1ccccc1 (centres undefined) | 0% (inactive) |
| CC(C)(C)C(=O)/C=C(\N)c1ccccn1 | 2% (inactive) |
| COc1ccc(C(=O)CN2C(=O)NC3(CCCc4ccccc43)C2=O)cc1OC (centres undefined) | 0% (inactive) |
| CCCCCC(=O)N(CN1C(=O)CCC1=O)c1ccccc1 | 5% (inactive) |
| CCN1CCc2c(C#N)c(N3CCOCC3)nc(NCc3ccccc3)c2C1 | 0% (inactive) |
| COc1ccc2c(c1OC)C(=O)N(c1ccc3c(c1)CCC3)C2=O | 2% (inactive) |
| C=CCOC(=O)CCC(=O)Nc1cc(OC)nc(OC)n1 | 0% (inactive) |
| O=c1c(-c2ccc(F)cc2)coc2c3c(ccc12)OCCO3 | 11% (inactive) |
| Cc1ccc(Cn2c(CN3CCOCC3)nc3c2c(=O)n(C)c(=O)n3C)cc1 | 0% (inactive) |
| CN1CCN(C(=O)c2ccc(CS(=O)(=O)c3c(Cl)cccc3Cl)o2)CC1 | 16% (inactive) |
| CCN(CC)CCOC(=O)c1c(C)oc2ccc(O)cc12 | 0% (inactive) |
| Cc1c(NC2=NC3(CCCCC3)Cc3ccccc32)c(=O)n(-c2ccccc2)n1C | 2% (inactive) |
| CN/C(=C/[N+](=O)[O-])NCCSCc1ccc(CN(C)C)o1 | 4% (inactive) |
